Entries with a potency or affinity are not part of this list. Activity calls are given as the source filed them.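 How the source made its calls: active means a dose-response curve fit returns a half-maximal inhibitory concentration, extrapolated values included; inactive means the fit returns no such concentration.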
Biological target: HMG-CoA reductase [Enterococcus faecalis] (UniProt Q9FD70)
Assay: inhibitors of E. faecalis class II HMGR, confirmation, biochemical, Enterococcus faecalis (AID 1233)
Conditions: purified E. faecalis HMGR, NADPH absorbance 340 nm kinetics; series mostly up to 100 µM

Structure (SMILES)	outcome
CCS(=O)(=O)CCn1c([N+](=O)[O-])cnc1C	inactive
CCOC(=O)C(NC(C)=O)(Nc1ccc(S(=O)(=O)Nc2cc(C)nc(C)n2)cc1)C(F)(F)F (stereo not drawn)	inactive
CCc1ccc(NC(=O)CSCc2ccc(C(=O)O)cc2)cc1	inactive
O=C(COC(=O)c1ccc[nH]c1=O)NC1CCCCCC1	inactive
COc1ccc(-c2[nH]nc3c2C(c2ccsc2)C(C#N)=C(N)O3)cc1 (stereo not drawn)	inactive
O=C(COC(=O)c1cc([N+](=O)[O-])ccc1NCCO)c1ccc(Cl)cc1	inactive
Cn1cnnc1Sc1ccc(C(=O)OCC(=O)NC2CC2)cc1[N+](=O)[O-]	inactive
O=C(O)C(Cc1ccccc1)N1C(=O)C2CCCCC2C1=O (stereo not drawn)	inactive
Cc1nc(SCC(=O)N2CC(=O)Nc3ccccc32)c2c(C)c(C)sc2n1	inactive
C=CCn1c(C)c(C(C)=O)c(N2CCCC2)nc1=S	inactive
O=C(Nc1ccncc1)c1ccc(C(=O)Nc2ccncc2)cc1	inactive
CCN1CCN(CCC(=O)Nc2ccc3c(c2)OCO3)CC1	inactive
O=C(OCC(=O)N1CCN(C(=O)c2ccco2)CC1)c1cc(-c2ccco2)nc2ccccc12	inactive
O=C(NC(NC(=S)Nc1ccccc1C(=O)O)C(Cl)(Cl)Cl)c1ccccc1 (stereo not drawn)	inactive
CC(=O)NC(Cc1cccc(F)c1)C(=O)NC1CCN(c2ncccc2[N+](=O)[O-])CC1 (stereo not drawn)	inactive
CC(=O)Oc1ccccc1-c1nc(C)nc(N(C)C(C)=O)n1	inactive
Cc1cc(C)c(S(=O)(=O)c2ccccc2)c(OC(=O)c2c(F)cccc2F)n1	inactive
CC(C)(C)[C@H]1C=C(C(=O)N2CCN(Cc3ccc4c(c3)OCO4)CC2)O[C@@H](OCc2ccc(CO)cc2)C1	inactive

— PubChem BioAssay AID1233 (SRMLSC, 2008)
